Bioassay records (PubChem BioAssay)
In the library only some 4.1% were active in any assay of this set; here they are far more common.
PfHsp90 yeast 2: growth inhibition of PfHsp90-expressing yeast, primary screen, antimalarial PfHsp90 inhibitor project, S. cerevisiae, BacTiter-Glo luminescence, single point, set 2 | inhibition, % at 9.4 µM | AID 504621, 2011 | 310,000 compounds, 0.32% hits | BacTiter-Glo ATP, 48 h; yeast lacking PDR1 and PDR3 efflux regulators;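 active means every replicate shows inhibition above about 80%, whatever the replicate mean, limit read from the data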;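 further: 0% = DMSO neutral controls and 100% = 20 µM radicicol positive controls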
NALP3 yeast inh: NALP3 inflammasome inhibitors in reconstituted yeast, primary screen, luminescence, uHTS. Yeast reconstituted NLRP3/ASC/caspase-1, beta-gal luminescence, 24 h. inhibition, % at 10 µM. 330,000 compounds, 0.39% hits;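 active means inhibition of 50% or more; inactive means inhibition below 50%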;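 further: plate controls were induced DMSO wells for no effect and uninduced yeast grown without galactose for full effect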
NALP1 yeast inh: NALP1 inflammasome inhibitors in reconstituted yeast, colorimetric, S. cerevisiae, triplicate retest. S. cerevisiae NALP1/ASC/caspase-1 growth, X-gal OD620, 72 h. inhibition, % at 10 µM. 280,000 compounds, 0.61% hits. AID 2071, 2009; in the data active means inhibition mostly above about 24%, no sharp cut-off; inactive means mostly below about 32%
tim23-1 inh: growth inhibitors of tim23-1 mutant yeast, primary screen, luminescence, uHTS; 330,000 compounds, 1.3% hits; inhibition, % at 20 µM; S. cerevisiae tim23-1 growth, BacTiter-Glo luminescence, 24 h;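 active means growth inhibition of the mutant yeast at or above 50%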;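 further: temperature-sensitive mutant grown at 25 °C; plate controls were DMSO-treated mutant yeast for no effect and medium wells lacking yeast for full effect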
TIM10 inh: growth inhibitors of isogenic TIM10 control yeast, primary screen, counter-screen for tim10-1 yeast inhibitor project, luminescence, uHTS; 330,000 compounds, 1.4% hits; S. cerevisiae TIM10 strain growth, BacTiter-Glo luminescence, 24 h; inhibition, % at 10 µM;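 active means inhibition of 40% or more at the single tested concentration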;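 further: wild-type TIM10 isogenic control strain grown at permissive 25 °C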
tim10-1 inh: growth inhibitors of tim10-1 mutant yeast, primary screen, luminescence, uHTS. S. cerevisiae tim10-1 ts strain growth, BacTiter-Glo, 24 h. inhibition, % at 20 µM. 330,000 compounds, 2.2% hits;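 active means inhibition of at least 40%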;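 further: mutant grown at 25 °C; 0% = DMSO wells with yeast and 100% = wells holding no yeast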
tim10-1 conf: growth inhibitors of tim10-1 mutant yeast, confirmation, single concentration, luminescence, S. cerevisiae; AID 463213, 2010; inhibition, % at 20 µM; S. cerevisiae tim10-1 ts strain growth, BacTiter-Glo, 24 h; shares compounds with tim10-1 inh; 7,400 compounds, 56% hits;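 active means inhibition of yeast growth at or above a set limit in either of two repeat tests at 20 µM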;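 further: tim10-1 mutant grown at permissive 25 °C to find synthetic lethal compounds; 0% = DMSO yeast wells and 100% = medium wells without yeast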
tim10 confirm: growth inhibitors of wild-type TIM10 yeast, confirmation, counter-screen for tim10-1 synthetic lethality project, single concentration, luminescence, S. cerevisiae; inhibition, % at 10 µM; S. cerevisiae tim10 strain growth, BacTiter-Glo luminescence, 24 h; shares compounds with TIM10 inh; 4,600 compounds, 63% hits;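 active means inhibition of yeast growth at or above a set limit in either of two replicates at 10 µM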;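 further: this counterscreen used the strain with wild-type TIM10; 0% = yeast with DMSO and 100% = medium wells lacking yeast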
tim23-1 conf: tim23-1 mutant yeast growth inhibitors, confirmation, luminescence, single concentration; shares compounds with tim23-1 inh; S. cerevisiae tim23-1 growth, BacTiter-Glo luminescence, 24 h; inhibition, % at 20 µM; 4,400 compounds, 83% hits;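 active means inhibition above about 39% in either of two replicate wells at 20 µM, limit read from the data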;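 further: temperature-sensitive tim23-1 mutant grown at 25 °C; 0% = DMSO wells with yeast and 100% = medium wells without yeast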
The depositor's hits bear a star; x = no result given.

SMILES	PfHsp90 yeast 2	NALP3 yeast inh	NALP1 yeast inh	tim23-1 inh	TIM10 inh	tim10-1 inh	tim10 confirm	tim23-1 conf	others
CN1C(=O)C(=Cc2ccccc2OS(=O)(=O)c2ccccc2)C(=O)N(C)C1=O	4	-28	18	77*	35	25	x	73*
Nc1ccc(N=Nc2ccccc2)cc1	17	32	15	12	4	18	x	x
Oc1cc(Cl)ccc1Oc1ccc(Cl)cc1Cl	95*	20	x	48	45*	39	68*	x
Cc1[nH]c2ccc(OC(F)(F)F)cc2c1CCNCc1cccc([N+](=O)[O-])c1	-3	-1	4	13	32	-26	x	x
CCCc1nc2ccccc2c(=O)n1-c1cccc(OC)c1	16	5	-5	83*	0	9	x	21
Cc1cc(N=Nc2ccccc2C)ccc1N	-5	41	x	64*	22	22	x	0
COc1ccc(-n2c(/C=C/c3ccc4c(c3)OCO4)nc3ccccc3c2=O)cc1	-13	0	22	50*	17	26	x	45*
O=C1N[C@@H](Cc2ccccc2)C(=O)N2[C@H]1C[C@H]1c3ccccc3N(OOSc3ccccc3)[C@H]12	x	11	x	25	44*	15	18	x
CC1=C(C)CC2(C(=O)NC(=O)NC2=O)C(C)C1 (stereo not given)	7	x	x	x	x	x	x	x
Cc1ccc(C)c(OCc2cc(C(=O)N3C[C@H]4C[C@@H](C3)c3cccc(=O)n3C4)no2)c1	-5	8	3	9	3	11	x	x
CCOC(=O)c1ccc(N2C(=O)CC(N3CC=C(c4ccc(F)cc4)CC3)C2=O)cc1 (stereo not given)	-9	-3	5	19	57*	63*	44*	x	tim10-1 conf=62*
CCCC1(CCC)C(=O)NC(=Nc2ccccc2)NC1=O	-2	15	3	18	-9	17	x	x
CC(C)[N+](C)(CCC(C(N)=O)(c1ccccc1)c1ccccc1)C(C)C	2	28	8	-4	-5	-3	x	x
Cc1[nH]c2ccc(OC(F)(F)F)cc2c1CCNCc1ccc(Cl)cc1	6	27	30	66*	35	28	x	16
CCc1ccccc1NC(=O)CSc1nnc([C@@H](N)Cc2c[nH]c3ccccc23)o1	-2	1	20	26	29	23	x	x
Cc1oc(-c2ccccc2)nc1CN1C(=O)C(C)N=C(c2ccccc2F)c2cc(Cl)ccc21 (stereo not given)	8	11	43	52*	20	39	x	57*
CCCCC1(CCCC)C(=O)NC(=Nc2cccc(C)c2)NC1=O	18	22	2	30	10	40*	x	x	tim10-1 conf=26
Cn1c(O)c(C(c2ccccn2)c2c(O)n(C)c(=S)n(C)c2=O)c(=O)n(C)c1=S	-18	8	-2	9	-18	9	x	x
O=P(Nc1ccccc1Cl)(c1ccccc1)c1nc2c(s1)CCCC2 (stereo not given)	-7	-86	0	35	41*	37	21	x
Cc1ccc(/C=C2\C(=O)NC(=S)N(c3ccc(F)cc3)C2=O)s1	-7	-7	-2	55*	43*	70*	38*	72*	tim10-1 conf=36*
CCCc1nc2ccccc2c(=O)n1-c1ccc(OC)cc1	-14	8	10	0	6	7	x	x
CC(C)c1ccc(NC(=O)CCNC(=O)N2C[C@H]3C[C@@H](C2)c2cccc(=O)n2C3)cc1	0	-10	11	-8	2	-16	x	x
O=c1[nH]c(=S)n(-c2ccccc2F)c(O)c1C=NCCN1CCNCC1	5	15	9	0	-4	3	x	x
